Reference: PubChem BioAssay (Tox21)
“And” between values parts separate entries of the source, which are not always exact repeats. Equal entries are not always repeated. Results filed as inconclusive are left out. Where a call stands in place of a potency, no number is given. The source holds several records for some structures; these can differ, active in one and inactive in another. The source made the active and inactive calls. Calls come from the whole dose curve; as a rule, active = well fitted curve in the direction sought with a large enough effect in the repeat runs; inconclusive = weak or mixed curves; inactive = no such curve, though single readings can be large; an effect the other way counts as inactive or inconclusive.

Columns and labels:
[1] = qHTS RealTime-Glo MT Cell Viability Assay in HepG2 cells - 40 hour (AID 1224870); note: nearly all actives have a fitted effect of over 50% in size
Summary of the method: (§1)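 HepG2 cells mixed with RealTime-Glo MT reagents (NanoLuc plus cell-permeant prosubstrate) were seeded at 600 cells/well, incubated 5 h at 37 C/5% CO2, then pinned with compounds in DMSO; nonlytic luminescence tracked viability during 40 h treatment.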

[2] = A CellTox Green Cytotoxicity Assay to monitor cytotoxicity in HEK293 cells - 40 hour (AID 1224871); note: nearly all actives have a fitted effect of over 45% in size
Summary of the method: (§2)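 Nonlytic real-time cytotoxicity: HEK293 + CellTox Green reagent plated, 5 h preincubation, pintool compound addition (23 nL in DMSO), 37 C for 40 h, fluorescence measured at successive time points.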

[3] = qHTS RealTime-Glo MT Cell Viability Assay in HEK293 cells - 16 hour (AID 1224872); note: top concentration of the series differs between compounds; nearly all actives have a fitted effect of over 50% in size
Summary of the method: (§3)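 Reads taken at 0, 8, 16, 24, 32 and 40 h from the same wells. HEK293 cells (600/well) carried RealTime-Glo reagents from seeding, with compound added after a 5 h settle at 37 C.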

[4] = qHTS RealTime-Glo MT Cell Viability Assay in HepG2 cells - 8 hour (AID 1224873); note: nearly all actives have a fitted effect of over 55% in size
Summary of the method: as §1

[5] = qHTS RealTime-Glo MT Cell Viability Assay in HEK293 cells - 40 hour (AID 1224874); details: RealTime-Glo luminescence; max response: stronger effect = lower value; note: nearly all actives have a fitted effect of over 50% in size
Summary of the method: (§4)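 Cells were seeded together with NanoLuc luciferase and a prosubstrate that viable cells reduce to a luciferase substrate. After a 5 h incubation at 37 C/5% CO2, compounds were added and luminescence was measured repeatedly during 40 h of treatment.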

[6] = A CellTox Green Cytotoxicity Assay to monitor cytotoxicity in HEK293 cells - 24 hour (AID 1224875); note: series mostly up to about 77 µM; nearly all actives have a fitted effect of over 45% in size
Summary of the method: as §2

[7] = A CellTox Green Cytotoxicity Assay to monitor cytotoxicity in HepG2 cells - 16 hour (AID 1224876); note: nearly all actives have a fitted effect of over 45% in size; note: potency is the fitted concentration of half-maximal effect
Summary of the method: (§5)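 Read-out is fluorescence of a cyanine dye excluded from live cells that stains DNA of dead HepG2 cells, with signal proportional to cytotoxicity. Plates were read at 0, 8, 16, 24, 32 and 40 h after compound addition.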

[8] = qHTS RealTime-Glo MT Cell Viability Assay in HepG2 cells - 32 hour (AID 1224877); note: nearly all actives have a fitted effect of over 55% in size
Summary of the method: (§6)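 HepG2 suspension premixed with RealTime-Glo reagents is plated at 600 cells per well and left 5 h at 37 C/5% CO2. Compounds in DMSO then go in, and bioluminescence reflecting viable cell number is recorded over 40 h.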

[9] = A CellTox Green Cytotoxicity Assay to monitor cytotoxicity in HepG2 cells - 24 hour (AID 1224878); note: nearly all actives have a fitted effect of over 45% in size; note: potency is the fitted concentration of half-maximal effect
Summary of the method: as §5

[10] = qHTS RealTime-Glo MT Cell Viability Assay in HEK293 cells - 0 hour (AID 1224880); note: nearly all actives have a fitted effect of over 45% in size; note: potency is the fitted concentration of half-maximal effect
Summary of the method: as §4

[11] = A CellTox Green Cytotoxicity Assay to monitor cytotoxicity in HEK293 cells - 32 hour (AID 1224881); note: nearly all actives have a fitted effect of over 40% in size
Summary of the method: as §2

[12] = A CellTox Green Cytotoxicity Assay to monitor cytotoxicity in HepG2 cells - 0 hour (AID 1224882); note: nearly all actives have a fitted effect of over 35% in size; note: potency is the fitted concentration of half-maximal effect
Summary of the method: as §5

[13] = A CellTox Green Cytotoxicity Assay to monitor cytotoxicity in HepG2 cells - 32 hour (AID 1224883); note: nearly all actives have a fitted effect of over 50% in size; note: potency is the fitted concentration of half-maximal effect
Summary of the method: as §5

[14] = A CellTox Green Cytotoxicity Assay to monitor cytotoxicity in HEK293 cells - 8 hour (AID 1224884); note: nearly all actives have a fitted effect of over 35% in size
Summary of the method: as §2

[15] = qHTS RealTime-Glo MT Cell Viability Assay in HepG2 cells - 16 hour (AID 1224885); note: nearly all actives have a fitted effect of over 50% in size
Summary of the method: as §6

[16] = qHTS RealTime-Glo MT Cell Viability Assay in HEK293 cells - 24 hour (AID 1224886)
Summary of the method: as §3

[17] = qHTS RealTime-Glo MT Cell Viability Assay in HEK293 cells - 8 hour (AID 1224887)
Summary of the method: as §4

[18] = A CellTox Green Cytotoxicity Assay to monitor cytotoxicity in HEK293 cells - 16 hour (AID 1224888); note: nearly all actives have a fitted effect of over 35% in size
Summary of the method: as §2

[19] = qHTS RealTime-Glo MT Cell Viability Assay in HepG2 cells - 0 hour (AID 1224889); note: nearly all actives have a fitted effect of over 50% in size; note: potency is the fitted concentration of half-maximal effect
Summary of the method: as §6

[20] = A CellTox Green Cytotoxicity Assay to monitor cytotoxicity in HepG2 cells - 40 hour (AID 1224879); note: nearly all actives have a fitted effect of over 40% in size; note: potency is the fitted concentration of half-maximal effect
Summary of the method: as §5

For C=C(C)C(=O)OCCCCCC, the Potency [1] was “inactive”, the Potency [2] was “inactive” and the Potency [3] was “inactive”. The Potency [4] was “inactive”, the max response [5] was 7.72% (inactive) and -0.816% (inactive) and the Potency [6] was “inactive”. For the same molecule, the Potency [7] was “inactive”, the Potency [8] was “inactive” and the Potency [9] was “inactive”. For the same molecule, the Potency [10] was “inactive”, the Potency [11] was “inactive” and the Potency [12] was “inactive”. For the same molecule, the Potency [13] was “inactive”, the Potency [14] was “inactive” and the Potency [15] was “inactive”. The Potency [16] was “inactive”, the Potency [17] was “inactive” and the Potency [18] was “inactive”. The Potency [19] was “inactive”.
With OCC1CCCO1 (configuration not stated) the Potency [1] was “inactive”, the Potency [2] was “inactive” and the Potency [3] was “inactive”. For the same molecule, the Potency [4] was “inactive”, the max response [5] was 1.79% (inactive) and -10.7% (inactive) and the Potency [6] was “inactive”. The Potency [7] was “inactive”, the Potency [8] was “inactive” and the Potency [9] was “inactive”. The Potency [10] was “inactive”, the Potency [11] was “inactive” and the Potency [12] was “inactive”. For the same molecule, the Potency [13] was “inactive”, the Potency [14] was “inactive” and the Potency [15] was “inactive”. For the same molecule, the Potency [16] was “inactive”, the Potency [17] was “inactive” and the Potency [18] was “inactive”.
For CS(=O)(=O)c1ccc([C@@H](O)[C@@H](CO)NC(=O)C(Cl)Cl)cc1, the Potency [1] was “inactive”, the Potency [2] was “inactive” and the Potency [3] was “inactive”. The Potency [4] was “inactive”, the max response [5] was 13.1% (inactive) and 7.93% (inactive) and the Potency [6] was “inactive”. The Potency [7] was “inactive”, the Potency [8] was “inactive” and the Potency [9] was “inactive”. For the same molecule, the Potency [20] was “inactive”, the Potency [10] was “inactive” and the Potency [11] was “inactive”. The Potency [12] was “inactive”, the Potency [13] was “inactive” and the Potency [14] was “inactive”. The Potency [15] was “inactive”, the Potency [16] was “inactive” and the Potency [17] was “inactive”. For the same molecule, the Potency [18] was “inactive” and the Potency [19] was “inactive”.
With COCC(C)O (configuration not stated) the Potency [1] was “inactive”, the Potency [2] was “inactive” and the Potency [3] was “inactive”. The Potency [4] was “inactive”, the max response [5] was -1.03% (inactive) and -1.56% (inactive) and the Potency [6] was “inactive”. For the same molecule, the Potency [7] was “inactive”, the Potency [8] was “inactive” and the Potency [9] was “inactive”. The Potency [10] was “inactive”, the Potency [11] was “inactive” and the Potency [12] was “inactive”. The Potency [13] was “inactive”, the Potency [14] was “inactive” and the Potency [15] was “inactive”. The Potency [16] was “inactive”, the Potency [17] was “inactive” and the Potency [18] was “inactive”. The Potency [19] was “inactive”.
With C=C(C)C(=O)OCCCCCCCCCCCC the Potency [1] was “inactive”, the Potency [2] was “inactive” and the Potency [3] was “inactive”. For the same molecule, the Potency [4] was “inactive”, the max response [5] was 0.0102% (inactive) and 4.38% (inactive) and the Potency [6] was “inactive”. For the same molecule, the Potency [7] was “inactive”, the Potency [8] was “inactive” and the Potency [9] was “inactive”. The Potency [20] was “inactive”, the Potency [10] was “inactive” and the Potency [11] was “inactive”. For the same molecule, the Potency [13] was “inactive”, the Potency [14] was “inactive” and the Potency [15] was “inactive”. The Potency [16] was “inactive”, the Potency [17] was “inactive” and the Potency [18] was “inactive”. The Potency [19] was “inactive”.
For O=C1O[C@H](CO)[C@@H](O)[C@H](O)[C@H]1O, the Potency [1] was “inactive”, the Potency [2] was “inactive” and the Potency [3] was “inactive”. For the same molecule, the Potency [4] was “inactive”, the max response [5] was 1.84% (inactive) and 0.71% (inactive) and the Potency [6] was “inactive”. The Potency [7] was “inactive”, the Potency [8] was “inactive” and the Potency [9] was “inactive”. For the same molecule, the Potency [20] was “inactive”, the Potency [10] was “inactive” and the Potency [12] was “inactive”. The Potency [13] was “inactive”, the Potency [14] was “inactive” and the Potency [15] was “inactive”. The Potency [16] was “inactive”, the Potency [17] was “inactive” and the Potency [18] was “inactive”. For the same molecule, the Potency [19] was “inactive”.
In the case of Cc1cc(NS(=O)(=O)c2ccc(N)cc2)no1, the Potency [1] is reported as “inactive”, the Potency [2] is reported as “inactive” and the Potency [3] is reported as “inactive”. For the same molecule, the Potency [4] was “inactive”, the max response [5] was 3.11% (inactive) and 0.646% (inactive) and the Potency [6] was “inactive”. For the same molecule, the Potency [7] was “inactive”, the Potency [8] was “inactive” and the Potency [9] was “inactive”. The Potency [20] was “inactive”, the Potency [10] was “inactive” and the Potency [12] was “inactive”. For the same molecule, the Potency [13] was “inactive”, the Potency [14] was “inactive” and the Potency [15] was “inactive”. The Potency [16] was “inactive”, the Potency [17] was “inactive” and the Potency [18] was “inactive”. For the same molecule, the Potency [19] was “inactive”.
For CC1(C)O[C@@H]2C[C@H]3[C@@H]4C[C@H](F)C5=CC(=O)CC[C@]5(C)[C@H]4[C@@H](O)C[C@]3(C)[C@]2(C(=O)CO)O1, the Potency [1] was “inactive”, the Potency [2] was “inactive” and the Potency [3] was “inactive”. For the same molecule, the Potency [4] was “inactive”, the max response [5] was -22.4% (inactive) and 2.26% (inactive) and the Potency [6] was “inactive”. The Potency [7] was 49 µM (active) and inactive, the Potency [8] was “inactive” and the Potency [9] was 49 µM (active) and inactive. The Potency [20] was 43.6 µM (active) and inactive, the Potency [10] was 17.4 µM (active) and 10.7 µM (active) and the Potency [12] was 38.9 µM (active) and inactive. For the same molecule, the Potency [13] was 43.6 µM (active) and inactive, the Potency [14] was “inactive” and the Potency [15] was “inactive”. For the same molecule, the Potency [16] was “inactive”, the Potency [17] was “inactive” and the Potency [18] was “inactive”. For the same molecule, the Potency [19] was 1.23 µM (active) and 2.68 µM (active).
In the case of CC(=O)CCc1ccccc1, the Potency [1] is reported as “inactive”, the Potency [2] is reported as “inactive” and the Potency [3] is reported as “inactive”. For the same molecule, the Potency [4] was “inactive”, the max response [5] was 1.52% (inactive) and -3.07% (inactive) and the Potency [6] was “inactive”. The Potency [7] was “inactive”, the Potency [8] was “inactive” and the Potency [9] was “inactive”. For the same molecule, the Potency [20] was “inactive”, the Potency [10] was “inactive” and the Potency [11] was “inactive”. The Potency [13] was “inactive”, the Potency [14] was “inactive” and the Potency [15] was “inactive”. The Potency [16] was “inactive”, the Potency [17] was “inactive” and the Potency [18] was “inactive”. For the same molecule, the Potency [19] was “inactive”.
In the case of CC(C)(CO)COC(=O)C(C)(C)CO, the Potency [1] is reported as “inactive”, the Potency [2] is reported as “inactive” and the Potency [3] is reported as “inactive”. The Potency [4] was “inactive”, the max response [5] was 0.943% (inactive) and 3.19% (inactive) and the Potency [6] was “inactive”. The Potency [7] was “inactive”, the Potency [8] was “inactive” and the Potency [9] was “inactive”. The Potency [10] was “inactive”, the Potency [11] was “inactive” and the Potency [12] was “inactive”. The Potency [13] was “inactive”, the Potency [14] was “inactive” and the Potency [15] was “inactive”. The Potency [16] was “inactive”, the Potency [17] was “inactive” and the Potency [18] was “inactive”. For the same molecule, the Potency [19] was “inactive”.
For CC1COc2ccccc2N1C(=O)C(Cl)Cl (configuration not stated), the Potency [1] was “inactive”, the Potency [2] was “inactive” and the Potency [3] was “inactive”. For the same molecule, the Potency [4] was “inactive”, the max response [5] was -21% (inactive) and the Potency [6] was “inactive”. For the same molecule, the Potency [7] was “inactive”, the Potency [8] was “inactive” and the Potency [9] was “inactive”. For the same molecule, the Potency [20] was “inactive”, the Potency [10] was “inactive” and the Potency [11] was “inactive”. The Potency [12] was “inactive”, the Potency [13] was “inactive” and the Potency [14] was “inactive”. For the same molecule, the Potency [15] was “inactive”, the Potency [16] was “inactive” and the Potency [17] was “inactive”. The Potency [18] was “inactive”.
With O=C1CCCCC1 the Potency [1] was “inactive”, the Potency [2] was “inactive” and the Potency [3] was “inactive”. The Potency [4] was “inactive”, the max response [5] was 4.63% (inactive) and 22.1% (inactive) and the Potency [6] was “inactive”. For the same molecule, the Potency [7] was “inactive”, the Potency [8] was “inactive” and the Potency [9] was “inactive”. The Potency [20] was “inactive”, the Potency [10] was “inactive” and the Potency [11] was “inactive”. The Potency [13] was “inactive”, the Potency [14] was “inactive” and the Potency [15] was “inactive”. For the same molecule, the Potency [16] was “inactive”, the Potency [17] was “inactive” and the Potency [18] was “inactive”.
